In PubChem BioAssay (EPA / NIEHS):
The source made the active and inactive calls. How the source made its calls: active means hit-call score of the fitted dose curve at least 0.9, where 1 is the maximum; inactive means score below 0.9.

Columns and labels:
Conditions in all cases: mRNA level, 48 h; actives raise or lower the signal
[1] = read-out: matrix metalloproteinase-3 (MMP3), MMP3 (gene 4314); experiment: LTEA_HepaRG_MMP3: Life Technologies and Expression Analysis (LTEA) Assay for matrix metalloproteinase-3 (MMP3) using HepaRG (AID 2283519)
Procedure, shortened: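 Fluidigm-based TaqMan qRT-PCR, normalized to ACTB, GAPDH and POLR2A and fitted bidirectionally versus 0.5% DMSO, measured transcript levels. Treatment: duplicate 48 h exposures of HepaRG cells, ~100,000/well, to eight half-log concentrations topping at 100 uM.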

[2] = read-out: Paternally Expressed 10 (PEG10), PEG10 (gene 23089); experiment: LTEA_HepaRG_PEG10: Life Technologies and Expression Analysis (LTEA) Assay for Paternally Expressed 10 (PEG10) using HepaRG (AID 2283520)
Procedure, shortened: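 PEG10 transcript measured by Fluidigm qRT-PCR, normalized to three housekeeping genes, in HepaRG cells treated 48 h (highest 100 uM, half-log steps, 0.5% DMSO vehicle). Cells plated 48 h before switching to serum-free induction medium.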

[3] = read-out: Phosphatase and tensin (PTEN), PTEN (gene 5728); experiment: LTEA_HepaRG_PTEN: Life Technologies and Expression Analysis (LTEA) Assay for Phosphatase and tensin (PTEN) using HepaRG (AID 2283523)
Procedure, shortened: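 Read-out: TaqMan qRT-PCR of PTEN transcript, normalized to three housekeeping genes, fitted in both directions against 0.5% DMSO. Differentiated human HepaRG cultures received chemicals for 48 h, eight-point half-log series topping at 100 uM.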

[4] = read-out: solute carrier (SLC22A1), SLC22A1 (gene 6580); experiment: LTEA_HepaRG_SLC22A1: Life Technologies and Expression Analysis (LTEA) Assay for solute carrier (SLC22A1) using HepaRG (AID 2283524)
Procedure, shortened: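 Transcript level of SLC22A1 quantified by qRT-PCR (normalized to three housekeeping genes) after 48 h chemical exposure of HepaRG cells, eight concentrations up to 100 µM, half-log steps, 0.5% DMSO vehicle. Gain or loss relative to DMSO fitted bidirectionally.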

[5] = read-out: Pyruvate Dehydrogenase Kinase 4 (PDK4), PDK4 (gene 5166); experiment: LTEA_HepaRG_PDK4: Life Technologies and Expression Analysis (LTEA) Assay for Pyruvate Dehydrogenase Kinase 4 (PDK4) using HepaRG (AID 2283525)
Procedure, shortened: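 Readout is qRT-PCR of PDK4 transcript, normalized to three housekeeping genes, with bidirectional fitting against 0.5% DMSO vehicle. Differentiated HepaRG cells were treated 48 h in serum-free induction medium, duplicate wells, eight-point half-log series topping at 100 uM.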

[6] = read-out: NAD(P)H dehydrogenase [quinone] 1 (NQO1), NQO1 (gene 1728); experiment: LTEA_HepaRG_NQO1: Life Technologies and Expression Analysis (LTEA) Assay for NAD(P)H dehydrogenase [quinone] 1 (NQO1) using HepaRG (AID 2283526)
Procedure, shortened: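 NQO1 transcript induction or loss measured by TaqMan qRT-PCR, referenced to three housekeeping genes and fitted bidirectionally against 0.5% DMSO. HepaRG cultures exposed 48 h, duplicate, eight-point half-log series, top 100 uM.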

[7] = read-out: Nuclear factor erythroid 2-related factor 2 (Homo sapiens) (UniProt Q16236); experiment: LTEA_HepaRG_NFE2L2: Life Technologies and Expression Analysis (LTEA) Assay for Nuclear factor erythroid 2-related factor 2 (NFE2L2) Transcription Factor using HepaRG (AID 2283527);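 further: TaqMan qRT-PCR transcript level normalised to ACTB GAPDH and POLR2A housekeeping genes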
Procedure, shortened: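 NFE2L2 transcript level was read by qRT-PCR (housekeeping ACTB/GAPDH/POLR2A normalisation) after 48 h chemical treatment of HepaRG in serum-free induction medium. Duplicate 8-point half-log curves, top 100 uM, 0.5% DMSO vehicle; up- or down-regulation fitted against vehicle.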

[8] = read-out: Signal transducer and activator of transcription 3 (Homo sapiens) (UniProt P40763); experiment: LTEA_HepaRG_STAT3: Life Technologies and Expression Analysis (LTEA) Assay for Signal transducer and activator of transcription (STAT3) using HepaRG (AID 2283529)
Procedure, shortened: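 STAT3 transcript quantified by qRT-PCR against three housekeeping genes (ACTB, GAPDH, POLR2A), fitted both directions relative to DMSO. HepaRG cultures exposed 48 h to eight half-log concentrations, top 100 uM, 0.5% DMSO, serum-free induction medium.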

[9] = read-out: solute carrier (SLCO1B1), SLCO1B1 (gene 10599); experiment: LTEA_HepaRG_SLCO1B1: Life Technologies and Expression Analysis (LTEA) Assay for solute carrier (SLCO1B1) using HepaRG (AID 2283530)
Procedure, shortened: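 Human HepaRG cultures treated for 48 h with an eight-concentration half-log series topping at 100 uM; SLCO1B1 measured by qRT-PCR and fitted bidirectionally relative to DMSO.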

[10] = read-out: sulfotransferase 2A1 (SULT2A1), SULT2A1 (gene 6822); experiment: LTEA_HepaRG_SULT2A1: Life Technologies and Expression Analysis (LTEA) Assay for sulfotransferase 2A1 (SULT2A1) using HepaRG (AID 2283531)
Procedure, shortened: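 Gene-expression endpoint in a human liver cell line: SULT2A1 mRNA change after 48 h chemical treatment, curves fitted in both directions relative to 0.5% DMSO vehicle. Concentrations spanned eight half-log steps from 100 uM.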

[11] = read-out: Transforming Growth Factor (TGFA), TGFA (gene 7039); experiment: LTEA_HepaRG_TGFA: Life Technologies and Expression Analysis (LTEA) Assay for Transforming Growth Factor (TGFA) using HepaRG (AID 2283532)
Procedure, shortened: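 TGFA transcript quantified by qRT-PCR (Fluidigm arrays) against three housekeeping genes, after 48 hours chemical treatment of HepaRG cells. Top concentration 100 uM with half-log dilutions, 8 points, duplicates, 0.5% DMSO.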

[12] = read-out: Transforming Growth Factor (TGFB1), TGFB1 (gene 7040); experiment: LTEA_HepaRG_TGFB1: Life Technologies and Expression Analysis (LTEA) Assay for Transforming Growth Factor (TGFB1) Transporter using HepaRG (AID 2283533)
Procedure, shortened: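 Eight-point concentration-response (max 100 uM, half-log) in HepaRG under serum-free induction conditions, 48 h. TGFB1 mRNA by qRT-PCR, housekeeping-normalized.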

[13] = read-out: TIMP1, TIMP1 (gene 7076); experiment: LTEA_HepaRG_TIMP1: Life Technologies and Expression Analysis (LTEA) Assay for TIMP1 using HepaRG (AID 2283534);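 further: TaqMan qRT-PCR signal normalized to ACTB GAPDH and POLR2A housekeeping genes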
Procedure, shortened: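 TIMP1 induction or repression in HepaRG cells after 48 h chemical exposure (eight concentrations, highest 100 uM), assessed by normalized qRT-PCR with bidirectional fitting to DMSO controls.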

[14] = read-out: Tumor necrosis factor receptor 1 (TNFRSF1A), TNFRSF1A (gene 7132); experiment: LTEA_HepaRG_TNFRSF1A: Life Technologies and Expression Analysis (LTEA) Assay for Tumor necrosis factor receptor 1 (TNFRSF1A) using HepaRG (AID 2283535)
Procedure, shortened: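 Assay uses 48 h chemical treatment of differentiated HepaRG monolayers, tested in duplicate at eight concentrations from 100 uM downward in 0.5% DMSO. mRNA is normalized to ACTB, GAPDH and POLR2A, with induction or suppression fitted relative to vehicle.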

[15] = read-out: Cellular tumor antigen p53 (Homo sapiens) (UniProt P04637); experiment: LTEA_HepaRG_TP53: Life Technologies and Expression Analysis (LTEA) Assay for Tumor Protein P53 (TP53) using HepaRG (AID 2283537)
Procedure, shortened: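 HepaRG, 48 h exposure, top 100 uM, half-log 8-point, 0.5% DMSO vehicle, duplicates. Read: TP53 mRNA by TaqMan qRT-PCR, normalised to ACTB/GAPDH/POLR2A; bidirectional fit vs DMSO.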

[16] = read-out: UDP glucuronosyltransferase (UGT1A1), UGT1A1 (gene 54658); experiment: LTEA_HepaRG_UGT1A1: Life Technologies and Expression Analysis (LTEA) Assay for UDP glucuronosyltransferase (UGT1A1) using HepaRG (AID 2283538)
Procedure, shortened: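 UGT1A1 transcript level, measured by qRT-PCR with three housekeeping genes for normalization, after 48 h treatment of human HepaRG cells (0.5% DMSO, duplicates, up to 100 uM, half-log steps, 8 points). Curves fit both directions against DMSO baseline.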

[17] = read-out: Thyroid Hormone Responsive (THRSP), THRSP (gene 7069); experiment: LTEA_HepaRG_THRSP: Life Technologies and Expression Analysis (LTEA) Assay for Thyroid Hormone Responsive (THRSP) using HepaRG (AID 2283536)
Procedure, shortened: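 THRSP transcript quantified by Fluidigm qRT-PCR against three housekeeping genes after 48 h chemical exposure of HepaRG cells in serum-free induction medium; eight-point half-log series, top 100 uM, 0.5% DMSO vehicle, duplicate wells.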

[18] = read-out: Nuclear factor NF-kappa-B p105 subunit (Homo sapiens) (UniProt P19838); experiment: LTEA_HepaRG_NFKB1: Life Technologies and Expression Analysis (LTEA) Assay for Nuclear Factor Kappa B Subunit 1 (NFKB1) using HepaRG (AID 2283521)
Procedure, shortened: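 Differentiated human HepaRG cells were exposed for 48 h in serum-free induction medium to eight concentrations (top 100 uM, half-log steps, 0.5% DMSO), in duplicate. NFKB1 mRNA was measured by TaqMan qRT-PCR, normalized to ACTB/GAPDH/POLR2A, and fitted bidirectionally against DMSO.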

[19] = read-out: Protein phosphatase 2A (PPP2R4), PTPA (gene 5524); experiment: LTEA_HepaRG_PPP2R4: Life Technologies and Expression Analysis (LTEA) Assay for Protein phosphatase 2A (PPP2R4) using HepaRG (AID 2283522)
Procedure, shortened: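 Expression was quantified by Fluidigm qRT-PCR normalised to three housekeeping genes after 48 h treatment. Human HepaRG cells received an 8-point series from 100 µM downward by half-logs, in duplicate with 0.5% DMSO vehicle and 1 mM phenobarbital as induction control.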

[20] = read-out: succinate dehydrogenase complex iron sulfur subunit B (SDHB), SDHB (gene 6390); experiment: LTEA_HepaRG_SDHB: Life Technologies and Expression Analysis (LTEA) Assay for succinate dehydrogenase complex iron sulfur subunit B (SDHB) using HepaRG (AID 2283528)
Procedure, shortened: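 HepaRG, 48 h exposure, 8-pt half-log series from 100 uM in 0.5% DMSO, duplicates. Readout: SDHB mRNA by Fluidigm qRT-PCR vs housekeeping genes; bidirectional fit relative to DMSO.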

Measured: outcome

Chain of Cellular tumor antigen p53 (Homo sapiens) (P04637 whole entry, looked up): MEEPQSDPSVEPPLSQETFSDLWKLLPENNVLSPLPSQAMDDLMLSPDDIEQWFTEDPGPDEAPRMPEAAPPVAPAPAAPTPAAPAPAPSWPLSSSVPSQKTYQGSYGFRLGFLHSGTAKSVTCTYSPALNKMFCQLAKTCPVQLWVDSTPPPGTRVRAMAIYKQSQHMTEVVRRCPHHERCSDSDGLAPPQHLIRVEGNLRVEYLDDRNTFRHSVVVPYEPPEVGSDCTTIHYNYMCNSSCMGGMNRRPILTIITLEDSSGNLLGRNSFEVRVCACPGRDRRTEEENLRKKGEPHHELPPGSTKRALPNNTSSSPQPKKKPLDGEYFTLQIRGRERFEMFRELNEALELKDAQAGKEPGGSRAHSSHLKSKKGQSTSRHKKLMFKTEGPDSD
Chain of Signal transducer and activator of transcription 3 (Homo sapiens) (P40763 whole entry, looked up): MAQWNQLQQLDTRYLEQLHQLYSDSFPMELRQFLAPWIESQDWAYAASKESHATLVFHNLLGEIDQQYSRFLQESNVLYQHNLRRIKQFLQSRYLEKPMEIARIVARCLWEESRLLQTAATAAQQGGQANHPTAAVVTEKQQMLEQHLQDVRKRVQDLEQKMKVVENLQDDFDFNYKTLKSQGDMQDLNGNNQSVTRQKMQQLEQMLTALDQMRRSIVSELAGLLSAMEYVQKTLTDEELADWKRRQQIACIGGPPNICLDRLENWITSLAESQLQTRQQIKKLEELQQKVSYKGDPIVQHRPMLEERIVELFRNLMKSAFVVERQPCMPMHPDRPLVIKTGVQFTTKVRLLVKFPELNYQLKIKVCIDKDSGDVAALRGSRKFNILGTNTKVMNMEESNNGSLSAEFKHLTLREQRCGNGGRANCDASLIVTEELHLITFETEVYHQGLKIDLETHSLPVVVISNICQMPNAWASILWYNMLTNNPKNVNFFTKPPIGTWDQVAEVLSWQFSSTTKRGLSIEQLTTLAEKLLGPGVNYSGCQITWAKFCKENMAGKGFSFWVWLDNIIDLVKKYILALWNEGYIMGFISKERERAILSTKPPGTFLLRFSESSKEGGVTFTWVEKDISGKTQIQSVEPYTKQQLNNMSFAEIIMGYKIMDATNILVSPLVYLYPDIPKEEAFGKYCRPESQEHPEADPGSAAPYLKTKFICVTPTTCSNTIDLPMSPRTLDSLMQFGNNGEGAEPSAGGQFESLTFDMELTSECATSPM
Chain of Nuclear factor erythroid 2-related factor 2 (Homo sapiens) (Q16236 whole entry, looked up): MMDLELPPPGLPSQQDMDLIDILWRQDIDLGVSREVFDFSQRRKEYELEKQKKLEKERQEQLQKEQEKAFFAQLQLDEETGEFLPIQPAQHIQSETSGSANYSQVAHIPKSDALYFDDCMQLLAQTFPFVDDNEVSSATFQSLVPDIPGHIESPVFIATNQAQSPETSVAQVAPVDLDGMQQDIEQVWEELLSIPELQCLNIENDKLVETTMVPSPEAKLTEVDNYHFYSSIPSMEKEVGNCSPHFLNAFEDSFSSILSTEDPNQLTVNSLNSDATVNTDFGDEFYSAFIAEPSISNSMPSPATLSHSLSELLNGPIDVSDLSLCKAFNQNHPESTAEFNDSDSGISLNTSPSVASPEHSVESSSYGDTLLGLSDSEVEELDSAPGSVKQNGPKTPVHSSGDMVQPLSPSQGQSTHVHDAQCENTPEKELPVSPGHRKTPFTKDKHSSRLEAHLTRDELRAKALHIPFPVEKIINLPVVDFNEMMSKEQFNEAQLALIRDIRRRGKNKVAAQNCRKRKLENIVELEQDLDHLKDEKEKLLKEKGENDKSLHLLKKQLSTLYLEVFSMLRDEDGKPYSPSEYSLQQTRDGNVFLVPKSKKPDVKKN
Chain of Nuclear factor NF-kappa-B p105 subunit (Homo sapiens) (P19838 whole entry, looked up): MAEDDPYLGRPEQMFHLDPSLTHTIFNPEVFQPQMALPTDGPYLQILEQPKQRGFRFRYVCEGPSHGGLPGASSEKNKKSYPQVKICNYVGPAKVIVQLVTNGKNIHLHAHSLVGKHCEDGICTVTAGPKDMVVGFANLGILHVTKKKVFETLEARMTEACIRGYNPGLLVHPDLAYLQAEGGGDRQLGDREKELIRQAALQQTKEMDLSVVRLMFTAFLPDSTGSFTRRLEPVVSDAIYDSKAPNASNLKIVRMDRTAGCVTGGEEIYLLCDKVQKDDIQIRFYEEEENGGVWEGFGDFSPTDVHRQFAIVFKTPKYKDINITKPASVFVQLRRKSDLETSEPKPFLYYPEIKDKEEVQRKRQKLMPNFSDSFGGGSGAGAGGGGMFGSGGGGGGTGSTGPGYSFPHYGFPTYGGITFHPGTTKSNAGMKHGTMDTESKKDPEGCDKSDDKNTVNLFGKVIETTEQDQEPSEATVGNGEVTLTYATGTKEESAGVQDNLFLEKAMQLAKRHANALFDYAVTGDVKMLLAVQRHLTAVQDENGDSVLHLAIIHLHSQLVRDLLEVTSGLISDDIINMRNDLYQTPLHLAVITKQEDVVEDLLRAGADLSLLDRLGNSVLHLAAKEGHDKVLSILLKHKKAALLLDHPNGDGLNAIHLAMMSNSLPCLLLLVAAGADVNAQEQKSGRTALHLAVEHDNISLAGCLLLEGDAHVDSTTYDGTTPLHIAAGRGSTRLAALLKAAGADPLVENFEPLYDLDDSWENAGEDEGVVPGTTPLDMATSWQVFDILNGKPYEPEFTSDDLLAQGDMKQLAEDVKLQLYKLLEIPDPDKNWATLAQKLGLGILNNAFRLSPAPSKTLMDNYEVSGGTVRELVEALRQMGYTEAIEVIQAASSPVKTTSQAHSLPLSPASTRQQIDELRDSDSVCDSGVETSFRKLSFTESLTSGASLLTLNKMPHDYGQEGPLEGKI

CC(=O)OC/C=C(\C)CCC=C(C)C
not listed: [17] | [18] | [19] | [20]
inactive: all other assays above

CC(=O)OCCOCCOCCOC(C)=O
not listed: [18] | [19] | [20]
inactive: all other assays above

CCCCCCC(=O)OCC
not listed: [1] | [17] | [20]
inactive: all other assays above

NS(=O)(=O)c1cc2c(cc1Cl)NCNS2(=O)=O
not listed: [18]
inactive: all other assays above

Cc1ccccc1Cl
not listed: [18]
inactive: all other assays above

CCOC(=O)C(C)(C)Oc1ccc(Cl)cc1
not listed: [1] | [5] | [16]
inactive: all other assays above

COc1ccc2c(c1)c(CC(=O)O)c(C)n2C(=O)c1ccc(Cl)cc1
not listed: [8] | [16] | [18]
inactive: all other assays above
